# In the library only some 3.9% were active in any assay of this set; here they are far more common.
# Rtt109 HAT inh = inhibitors of C. albicans Rtt109/Vps75 HAT, primary screen, biochemical, ThioGlo CoA-SH fluorescence, plate reader; hit rate 0.16% among 330,000; purified Rtt109/Vps75, 4 h; AID 540336, 2011; inhibition, % at 34.9 µM;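 active means inhibition of at least 50% in every replicate; inconclusive means best replicate reaches 50% inhibition but some replicates fall short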
# Target sequence (Q5AAJ8 whole entry, looked up): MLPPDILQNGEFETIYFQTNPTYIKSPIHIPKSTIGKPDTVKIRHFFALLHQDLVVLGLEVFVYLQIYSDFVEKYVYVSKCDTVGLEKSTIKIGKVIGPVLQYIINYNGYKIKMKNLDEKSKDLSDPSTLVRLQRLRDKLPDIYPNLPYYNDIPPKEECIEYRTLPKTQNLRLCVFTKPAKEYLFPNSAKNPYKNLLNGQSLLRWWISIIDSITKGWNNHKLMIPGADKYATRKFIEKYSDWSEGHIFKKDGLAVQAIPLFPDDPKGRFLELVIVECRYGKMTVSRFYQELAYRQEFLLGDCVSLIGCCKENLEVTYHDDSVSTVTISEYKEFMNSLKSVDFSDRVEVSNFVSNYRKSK
# PHOSPHO1 inh = PubChem AID 1565; hit rate 1.1% among 290,000; inhibition, % at 13.3 µM; Phosphoethanolamine/phosphocholine phosphatase (Homo sapiens), Q8TCT1; recombinant PHOSPHO1, absorbance phosphatase assay; in the data active means inhibition above about 60%
# Target sequence (Q8TCT1 whole entry, looked up): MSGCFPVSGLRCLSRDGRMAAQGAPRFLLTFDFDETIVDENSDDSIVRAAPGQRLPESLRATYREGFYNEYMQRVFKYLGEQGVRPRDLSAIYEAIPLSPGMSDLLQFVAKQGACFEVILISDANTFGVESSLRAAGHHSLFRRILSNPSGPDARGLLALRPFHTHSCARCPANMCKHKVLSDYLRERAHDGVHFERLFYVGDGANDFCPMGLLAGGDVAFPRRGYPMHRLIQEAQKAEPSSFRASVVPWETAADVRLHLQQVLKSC
# TPT1 inhibitor = Candida albicans TPT1 enzyme inhibitors, primary screen, biochemical, fluorescence polarization. recombinant caTPT1, FP RNA substrate dephosphorylation. inhibition, % at 5 µM. hit rate 0.81% among 300,000;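 active means inhibition above the mean of all tested compounds plus 3 SD, set per screening campaign, cut at about 24% in these data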
# Platelet DG rel = inhibitors of platelet dense granule secretion, primary screen, cell-based, MLPCN, human platelets | hit rate 0.22% among 300,000 | inhibition, %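 (compounds screened at 7.5 µM in platelet-rich plasma)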 | human platelet-rich plasma, SFLLRN dense granule ATP release, luminescence;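 active means mean replicate score, as percent of positive control, at or above 50; inconclusive means mean below 50 but at least one replicate at or above 50; inactive means mean and every replicate below 50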
# SKKanGAS inh = S. pyogenes SKKanGAS growth inhibitors in kanamycin, primary screen, streptokinase expression inhibitor project, SKKanGAS strain, BacTiter-Glo luminescence | inhibition, % at 7.5 µM | hit rate 1.3% among 300,000 | 6 h;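 active means mean replicate score, as percent of positive control median, at least 50; inconclusive means mean below 50 but one replicate at or above 50; inactive means mean and every replicate below 50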;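 further: strain carries kanamycin resistance gene driven by streptokinase promoter and grows in 40 µg/ml kanamycin; loss of luminescence reflects streptokinase promoter inhibition or plain growth inhibition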
# WT yeast gro inh = growth inhibition of WT strain, primary screen, mitochondrial fusion inhibitor project, WT and mutant strains, chemical genetic. mitochondrial fusion phenotypic screen. inhibition, % at 10 µM. hit rate 2.1% among 190,000. AID 1362, 2008; in the data active means inhibition above about 58%; tested in S. cerevisiae
# Numbers stand for hits; . = inactive; ? = inconclusive; / = no result shown; ! = a repeat was not active.
SMILES,Rtt109 HAT inh,PHOSPHO1 inh,TPT1 inhibitor,Platelet DG rel,SKKanGAS inh,WT yeast gro inh
Cc1ccc(/C(N)=N/OC(=O)N2c3ccccc3Sc3ccccc32)cc1,.,/,.,.,.,/
CCOC(=O)c1sc(N/N=C/c2ccc(N(C)C)cc2)nc1C,/,/,.,.,.,/
CCOc1cccc(/C=N/NC(=O)c2ccc3c(c2)OCCO3)c1O,.,.,.,.,95.3,/
O=C(CCc1ccccc1)Nc1nnc(-c2ccc3c(c2)CCCC3)o1,.,.,.,.,85,66
CCn1ccnc1CN(C)Cc1cn(-c2cccc(C)c2)nc1-c1cccc(F)c1,.,.,.,.,.,.
COc1cc(C2C=C(C34CC5CC(CC(C5)C3)C4)NC(=S)N2)cc(OC)c1OC (centres undefined),.,.,.,.,.,.
COc1ccc(/C(O)=C/c2nc3ccc(C(=O)NCCc4cccc(C)c4)cc3[nH]c2=O)cc1OC,.,.,67,.,.,.
CC(C)Cn1cnc2c(SCCc3ccccc3)nc(N)nc21,.,/,/,/,/,/
Cc1c(C(=O)N2CCC(Cc3ccccc3)CC2)sc2ncnc(N3CCC(C)CC3)c12,.,.,.,.,56,.
CCCCCCCCn1c2c(c(=N)c3ccccc31)CCC2,?,.,/,.,.,.
COc1ccc(CNC(=O)C2CC(=O)N(c3ccc(OCC(=O)N4CCCCC4)cc3)C2)cc1 (centres undefined),.,.,.,.,.,.
CCN1CCc2c(sc(NC(=O)Cc3ccccc3)c2C(N)=O)C1,.,.,.,.,.,/
Cc1ccc(C(=O)/C=C/c2c[nH]c3ccccc23)cc1,.,.,.,.,.,.
CC1=C(C)/C(=N\OS(=O)(=O)c2ccccc2)C=CC1=O,147,.,.,.,.,80
Cn1c(=O)c2c(SCC(=O)N3CCCc4ccccc43)nc(CC(C)(C)C)nc2n(C)c1=O,.,.,.,.,.,.
Cc1[nH]n(-c2ccccc2)c(=O)c1N=Nc1nccs1,.,.,.,.,94,.
CCCCCCc1cc2cc(C(=O)OCC)c(=O)oc2cc1O,.,.,.,.,56,/
CC(C)NC(=O)c1ccc(COc2cc(Cl)ccc2Cl)o1,.,.,.,.,.,/
O=C(NCc1ccccc1)C(c1ccccc1)N(C(=O)c1csnn1)C1CCCC1 (centres undefined),.,.,.,.,.,/
O=C(N/N=C/c1cccc(O)c1)c1ccc2c(c1)OCCO2,.,.,.,.,.,/
O=C(NCCN1CCOCC1)c1ccc(Cl)c(S(=O)(=O)NCc2ccccc2)c1,.,/,/,/,/,/
O=C(CSC1=NS(=O)(=O)c2ccccc21)Nc1ccccc1,.,88,.,.,.,.
CC(C)c1ccc2[nH]c(O)c(N=NC(=O)c3cccc(S(=O)(=O)N4CCCCC4)c3)c2c1,.,.,.,.,106.7,.
CS/C(=N\S(=O)(=O)c1ccccc1)c1ccccc1,.,.,.,.,.,.
CCN(CC)CCOC(=O)c1ccc(NC(=O)c2cn(-c3ccccc3)nc2-c2cccs2)cc1,.,.,/,/,/,90
SMILES,Rtt109 HAT inh,PHOSPHO1 inh,TPT1 inhibitor,Platelet DG rel,SKKanGAS inh,WT yeast gro inh
CCCCCCCC[n+]1cccc(C(=O)N(CC)CC)c1,/,.,.,.,.,.
CC(C)(C)Nc1nc(SCc2ccccc2)nc(N2CCOCC2)n1,.,.,.,.,.,66
Cc1cc2oc(=O)cc(CN(C)Cc3ccccc3Cl)c2cc1C,.,.,.,.,61.6,/
Cc1ccc(N(C(=O)CCCC(=O)Nc2ccccn2)C(C(=O)NC2CCCC2)c2ccc(O)cc2)cc1C (centres undefined),.,.,.,.,.,/
Cc1cccc(/C=N\NC(=O)c2ccc(Cl)cc2)c1O,/,.,.,.,93,.
O=C(O)c1ccc(-n2c(-c3ccc(Br)cc3)n[nH]c2=S)cc1,.,102.7,.,.,.,.
c1ccc(CC2CCN(c3ncnc4sccc34)CC2)cc1,.,.,/,.,.,63
Cc1ccc2[nH]c(C(=O)N/N=C/c3ccccc3O)c(C)c2c1,.,.,.,.,101.4,/
CN(C)c1ccc(S(=O)(=O)N2CCC(Cc3ccccc3)CC2)cn1,.,/,/,/,/,/
Cc1occc1C(=O)O/N=C(\N)c1ccccc1,/,.,.,72,.,/
CCc1ccc2nc(Nc3nc(COC)cc(=O)[nH]3)nc(C)c2c1,.,.,.,.,.,.
CCOc1ccc(/C(O)=C2/C(=O)C(=O)N(CCCN3CCOCC3)C2c2ccc(F)cc2)cc1C (centres undefined),.,.,.,.,.,/
CCc1nnc2n1N=C(c1ccc(OC)cc1)CS2,.,.,.,.,.,.
Cc1ccc(C(=O)/C=C/c2cn(CN3CCN(C)CC3)c3ccccc23)cc1,.,.,.,.,.,84
Cc1ccc(C)c(NC(=O)C(OC(=O)c2ccc(NC(=O)CC#N)cc2)c2ccccc2)c1 (centres undefined),.,/,.,.,.,/
CCCCCc1ccc(OCCC[n+]2ccccc2)c(CCCCC)c1,?,.,.,.,.,/
COc1ccc(OC)c(/C=N/n2c(-c3n[nH]c4c3CCC4)n[nH]c2=S)c1,.,.,.,.,50,/
CCOC(=O)c1[nH]c(=S)[nH]c1C,.,/,/,/,/,/
COc1ccc(-c2nc3c4c(ncn3n2)-c2ccccc2CC42CCCC2)cc1,.,.,.,.,.,.
COc1ccc(NS(=O)(=O)c2cccc(C(=O)N3CCCC3)c2)cc1,.,/,.,.,.,/
O=c1cc(COc2ncnc3c(Cl)cc(Cl)cc23)nc2sccn12,.,.,.,52.3,.,/
COc1ccc(Nc2nc(-c3sc(NC(C)=O)nc3C)cs2)cc1,/,73,.,.,.,.
COc1cc(/C(C)=C/c2ccccc2)c2c(c1)oc1ccccc12,/,.,.,.,55,/
CSc1ccc(/C=N/S(=O)(=O)c2ccccc2)cc1,.,.,.,.,.,/
CCCCCCCCCCCCCCCC[n+]1ccc(/C=N/O)cc1,.,.,.,/,/,98
SMILES,Rtt109 HAT inh,PHOSPHO1 inh,TPT1 inhibitor,Platelet DG rel,SKKanGAS inh,WT yeast gro inh
CCCCn1c(N)c(N(CCC(C)C)C(=O)CSc2nc3ccccc3n2C)c(=O)[nH]c1=O,.,/,/,/,/,/
CCC(C)N1C(=O)S/C(=C/c2ccc(N3CCOCC3)cc2C)C1=O (centres undefined),.,.,.,.,.,.
CCCCn1c2c(c(=N)c3ccccc31)CCC2,.,.,.,122.6,.,/
Cc1cccn2c(=O)c3cc(C#N)c(=NC(=O)c4ccncc4)n(CCCOC(C)C)c3nc12,.,96,.,.,.,.
CCCCCCCCCCCCCCCC[n+]1ccccc1,75!,/,/,/,/,/
Cc1n[nH]c(=S)c2nn(-c3ccccc3)c(C)c12,/,.,/,.,.,.
CC1CC2(CCCC2)N(C(=O)c2ccccc2)Cc2ccccc21 (centres undefined),.,.,.,.,.,72

# Screening results as filed in PubChem.
